Screening data as filed in PubChem.
Shown are actives, neighbours in structure and some others; about 6% of the full set was active somewhere.
D1 antagonist = human D1 dopamine receptor antagonism; activity change, negative = inhibition, % at 10 µM; HEK293 TREx D1 cells, calcium flux, dopamine EC80; stronger effect = lower value; P21728; 360,000 compounds, 3.2% hits; in the data active = activity change below about -30%; also: % is scaled to controls: 0 for no effect and ±100 for the full control effect
Target sequence (P21728 whole entry, looked up): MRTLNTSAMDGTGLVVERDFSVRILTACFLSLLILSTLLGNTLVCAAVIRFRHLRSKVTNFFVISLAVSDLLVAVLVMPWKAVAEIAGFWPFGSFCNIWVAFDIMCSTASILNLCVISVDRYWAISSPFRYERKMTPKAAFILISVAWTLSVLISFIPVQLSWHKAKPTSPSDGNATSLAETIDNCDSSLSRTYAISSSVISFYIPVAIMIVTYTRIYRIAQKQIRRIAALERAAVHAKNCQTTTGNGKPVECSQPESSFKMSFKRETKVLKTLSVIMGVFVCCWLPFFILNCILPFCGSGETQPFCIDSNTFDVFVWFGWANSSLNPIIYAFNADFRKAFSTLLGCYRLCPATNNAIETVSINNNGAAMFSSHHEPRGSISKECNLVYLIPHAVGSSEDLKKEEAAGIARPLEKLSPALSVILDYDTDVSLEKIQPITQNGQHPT
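Tetracycline-induced HEK293 T-REx cells with force-coupled D1 receptor were loaded with a no-wash calcium dye. Compound was added after a 10 s baseline and read kinetically for 180 s; EC80 dopamine was then added and calcium flux followed another 180 s.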
D1 agonist = agonists of human D1 dopamine receptor | activation, % at 2 µM | 360,000 compounds, 1% hits | HEK293 T-REx D1 cells, calcium flux, agonist mode | AID 504660 | P21728; in the data active = activation above about 30%; also: 0% is about no effect
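Agonism was scored from calcium flux recorded over 180 s (1 read/s) after pintool compound addition, following a 10-cycle baseline. Cells were inducible force-coupled HEK293 TREx D1, plated overnight at 30 C and loaded with no-wash calcium dye.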
Chronic BCR inh = inhibitors of chronic active B-cell receptor signaling | 340,000 compounds, 0.05% hits | ABC-DLBCL IkBa-CBG/CBR reporter, luminescence ratio, 4 h | AID 493014 | Potency, µM (top dose mostly 46.1 µM), inactives show top-dose activity change, negative = inhibition, hits mostly inhibitors; active = well fitted inhibition curve with a large enough effect in the signal ratio, with a control signal flat, not every such curve was filed as active; inconclusive = small, poorly fitted or top-dose-only effect, or effect the other way, or a change in a side signal; the % refers to the signal ratio;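 also: potency is read from the fitted curve at half-maximal effect; plate controls were basal doxycycline-induced cells for no effect and cells given 10 µM MG132 for full effect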
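Compounds up to 46 uM were incubated four hours with TMD8 cells whose green CBG68 luciferase is fused to IkappaBalpha; red CBR luminescence normalised the signal, and concentration-effect curves were fitted to fusion, red and ratio data.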
D3 antag = antagonists of human D3 dopamine receptor; P35462; D3R cells, DiscoveRx beta-arrestin luminescence, antagonist mode; stronger effect = lower value; max response, negative = inhibition, %; 360,000 compounds, 2.5% hits; AID 652054; in the data active = max response below about -50%; inconclusive = no clear call, values can overlap the other calls; also: % is scaled to controls: 0 for no effect and ±100 for the full control effect
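Cells plated overnight at 1500 cells/well, then exposed to library compounds with dopamine controls for 90 minutes at 37 degrees C. DiscoveRx reagent added for 30–60 minutes at room temperature; luminescence read, quantitative HTS format.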
DRD3 agonist = activates the human D3 dopamine receptor; P35462; D3R DiscoveRx beta-arrestin cells, luminescence, 90 min; AID 652048; max activation, %; 410,000 compounds, 0.58% hits; in the data active = max activation above about 30%; also: 0% is about no effect
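Cells at 1500/well, incubated overnight, then treated with pinned compounds (dopamine as control) for 90 min at 37 degrees C. DiscoveRx reagent added for 30 - 60 minutes at room temperature; luminescence read.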
D1 potentiator = human D1 dopamine receptor positive modulation; P21728; HEK293 TREx D1 cells, calcium flux, dopamine EC20 potentiation; potentiation, % at 10 µM; 360,000 compounds, 0.036% hits; AID 504651; in the data active = potentiation above about 30%; also: 0% is about no effect
Numbers without * were called inactive; ? = inconclusive; · = not tested or not shown; ! = not confirmed by another sample.

SMILES | D1 antagonist | D1 agonist | Chronic BCR inh | D3 antag | DRD3 agonist | D1 potentiator
O=C(COc1ccc(Cl)cc1)OCC(=O)c1ccc[nH]1 | -11 | -1 | -1% | 1 | 3 | -10
CCCSc1nnc(Sc2nnnn2-c2ccccc2)s1 | -18 | 4 | 9.2µM* | ? | -5 | 9
COc1ccc(NC(=O)C(C)n2nc(-c3cc(C)ccc3C)c3c(c2=O)CCCC3)cc1 (configuration not stated) | 2 | -1 | · | · | -8 | 6
CCOC(=O)c1ccc(NS(=O)(=O)c2ccc3c(c2)OCCO3)cc1 | -36* | 25 | · | · | -10 | -6
COc1cc(/C=C(/C#N)C(=O)NCc2ccccc2)cc(OC)c1OC | 24 | 1 | ? | -13 | -5 | -3
Cc1ccccc1C(=O)NC1(C(F)(F)F)N=C(c2ccccc2)N(Cc2ccccc2)C1=O (configuration not stated) | -3 | 8 | · | · | -7 | -2
O=C(N/N=C/c1ccc(Cl)cc1Cl)c1ccncc1 | 2 | 2 | -3% | 9 | 3 | -2
O=C(Nc1cc(S(=O)(=O)N2CCOCC2)ccc1Cl)c1cc2ccccc2o1 | -48* | 3 | ? | 16 | 4 | -6
CC1CCC(NC(=O)CCc2cn(Cc3ccccc3Cl)c3ccccc23)CC1 (configuration not stated) | 2 | 1 | · | · | 12 | 0
COc1cc(-c2cc(C(=O)Nc3ccc(C)c(S(=O)(=O)N4CCOCC4)c3)c3ccccc3n2)cc(OC)c1OC | · | · | ? | 51 | 33* | ·
COCCn1c(C)cc(O)c(C(c2ccccc2)N2CCC(C)CC2)c1=O (configuration not stated) | -6 | -1 | · | · | -10 | 1
COc1ccc(NC2=Nc3ccccc3N3C2=Nc2c(c(C)nn2-c2ccc(C)cc2)C3c2cccnc2)cc1 (configuration not stated) | -7 | 4 | 0% | 15 | 5 | -3
CN1CCN(C(=O)CCn2c(=S)[nH]c3ccccc3c2=O)CC1 | · | · | · | -1 | -1 | ·
Cc1ccc(NC(=O)Cn2cc3c(n2)CCCCC3)cc1 | 6 | 40* | · | · | -16 | 2
CCCCCCC(C)n1[nH]c(=O)c2c(C)cc(C)nc21 (configuration not stated) | -1 | 2 | 2% | -2 | -26 | -4
OC[C@@H]1CN(CCN2CCOCC2)C[C@H](n2cnc3c(N4CCOCC4)ncnc32)O1 | · | · | · | -7 | -9 | ·
CCOC(=O)c1nnn(-c2nonc2N)c1-c1ccc(OC)cc1 | -9 | 1 | ? | -54* | 3 | -9
CCCCCCN1C=CC(=C/C=C(\C#N)C(=O)OCC)C=C1 | -7 | 178* | 12% | 8 | 0 | -5
CC1(C)NC(=O)N(CC(O)COc2ccccc2C(=O)N2CCCCC2)C1=O (configuration not stated) | -30* | 2 | -1% | 18 | 4 | -2
O=C(CSc1nnc(CCCN2C(=O)c3cccc4cccc(c34)C2=O)n1-c1ccccc1)N1CCCCC1 | -79* | 3 | -11% | -8 | -1 | -7
COc1ccc(C(=O)Nc2ccc(-c3cc(C(F)(F)F)nn3-c3ccccc3)cc2)cc1OC | -12 | 8 | 4% | · | 59* | 1
COc1cccc(N2CC(NC(=O)Cc3cccs3)CC2=O)c1 (configuration not stated) | · | -3 | ? | · | 1 | -1
CCOc1ccc(Nc2nc(N)c(C(=O)c3ccccc3Cl)s2)cc1 | 81 | 9 | · | · | 70* | 3
CCOc1ccccc1/C=C/c1onc(C)c1S(=O)(=O)N1CCC(C(=O)N(CC)CC)CC1 | -9 | 6 | ? | -19 | -15 | -1
CS(=O)(=O)c1ccc(C(=O)OCC(=O)NC(=O)C2CCCCC2)cc1[N+](=O)[O-] | -33* | 7 | ? | ? | -8 | -4
SMILES | D1 antagonist | D1 agonist | Chronic BCR inh | D3 antag | DRD3 agonist | D1 potentiator
CCN(CC)Cc1cc(Oc2ccc(O)c(CN(CC)CC)c2)ccc1O | · | · | · | ? | -15 | ·
CN(C)c1ccc(C(=O)/C=C/c2ccc(Br)cc2)cc1 | -33* | 5 | -1% | -21 | -6 | -4
CC(=O)c1ccc(S(=O)(=O)N2CCC(NC(=O)Nc3cccc(F)c3)CC2)cc1 | -34* | 0 | -22% | -18 | -8 | 0
CCn1c2ccccc2c2cc(NC(=O)c3ccc(Br)o3)ccc21 | -12 | 6 | ? | 9 | -4 | 0
COCCNc1nc2c(c(=O)n(C)c(=O)n2C)n1Cc1cccc(C)c1 | -50* | 0 | 10% | 47 | 6 | -9
CC(=O)c1ccc(NC(=O)CC2Oc3ccc(C)cc3NC2=O)cc1 (configuration not stated) | -3 | 2 | · | · | -7 | -1
O=C1c2ccccc2C(=O)C1(c1ccccc1)N1CCN(c2cccc(C(F)(F)F)c2)CC1 | -14 | 4 | · | · | -9 | 0
CCCc1ccc(C#N)c(SC2CC(=O)N(c3ccc(OC)cc3)C2=O)n1 (configuration not stated) | -45* | 13 | -3% | 4 | 0 | -2
C=CCc1cc(Cl)ccc1OCCNCCN1CCOCC1 | -87* | 12 | 11% | ? | -10 | -7
COc1ccc(N(C)C(=O)c2cc3c(Cl)nc4ccccc4c3s2)cc1 | -10 | 4 | 0% | 15 | 66* | 0
O=C(NCc1ccccc1Cl)C1CCCN(C(=O)c2cnn(-c3ccccc3)c2-n2cccc2)C1 (configuration not stated) | 0 | 2 | · | · | 6 | -3
COc1cc(OC)c(OC)cc1CN1CCCC(C(=O)N2CCCC2)C1 (configuration not stated) | 0 | 0 | 1% | -12 | 11 | -5
C=CC(=O)N1C/C(=C/c2ccccc2)C(=O)/C(=C\c2ccccc2)C1 | · | · | · | -62* | -19 | ·
CC(C)C(=O)N1CCc2cc(-c3csc(N)n3)ccc21 | -43* | 2 | -12% | -3 | 5 | -6
CC1Cc2ccccc2N1CC(=O)Nc1ccc2c(c1)OCCCO2 (configuration not stated) | -5 | 1 | -5% | -1 | 67* | -2
Cc1ccc2nc(/C(C#N)=C\c3ccc(N4CCOCC4)o3)[nH]c2c1 | -2 | 8 | ? | 0 | 3 | -3
CCOC(=O)C1(C)/C(=N/Nc2ccccc2OC)C(=O)C(=O)N1c1ccccc1 (configuration not stated) | 22 | -1 | ? | -16 | 3 | 5
Cc1cccc(N2CCN(C(=O)C3CCN(S(=O)(=O)c4ccc5c(c4)oc(=O)n5C)CC3)CC2)c1C | -13 | 6 | · | · | -5 | 0
CN(C)c1ccc(/C=c2\sc3n(c2=O)CCCN=3)cc1 | 3 | 46* | ? | 3 | -1 | -4
COc1ccc(C[C@@H]2CN3C(=NC[C@@H]3C)N2C[C@H](C)NC(=O)c2ccc(C)c(Br)c2)cc1 | -7 | 2 | 1% | -22 | -32 | -3
CC(C)C[C@H]1CN(CCCC[C@H]2CNC(=O)C(=O)N2CC2CCCCC2)C(=O)C(=O)N1CCc1ccc(O)cc1 | · | · | · | 15 | 1 | ·
Cc1ccccc1CNC(=O)C1CCCN(c2nnc(C)c3c(C)n(-c4ccccc4)nc23)C1 (configuration not stated) | 16 | 11 | 6% | -27 | -3 | 46*
